Calls of active or inactive are those of the source. Calls come from the whole dose curve; as a rule, active = well fitted curve in the direction sought with a large enough effect; inconclusive = small, poorly fitted or top-dose-only effect, or another doubt; inactive = no such curve, though single readings can be large or run the other way.
target: alpha-glucosidase (Oryza sativa, rice) (UniProt Q653V4); assay: Counterscreen for Glucocerebrosidase Inhibitors: qHTS Assay for Rice alpha-Glucosidase at pH 5.0 (AID 997); details: rice alpha-glucosidase enzyme activity; series mostly up to 76.9 µM
Excerpt: NIH Chemical Genomics Center [NCGC]
NIH Molecular Libraries Screening Centers Network [MLSCN]
PI Name: Zheng, Wei [NIH]
Alpha-glucosidase is responsible for hydrolysis of terminal, non-reducing 1,4-linked alpha-D-glucose residues with release of alpha-D-glucose. It is a lysosomal hydrolase that is required for the degradation of a small percentage (1-3%) of cellular glycogen in human. Deficiency of this enzyme results in glycogen-storage disease type II (GSDII), also referred to as Pompe disease, an autosomal recessive disorder. Structurally normal glycogen is accumulated in lysosomes and cytoplasm in affected patients, primarily in muscle tissues. Excessive glycogen storage within lysosomes may interrupt normal functioning of other organelles and leads to cellular injury. In turn, this leads to enlargement and dysfunction of the entire organ involved (eg, cardiomyopathy and muscle weakness).
It has reported that the improper folding and trafficking of alpha-glucosidase resulted from the genetic mutations may account for a significant number of Prope patients. […] We optimized this alpha-glucosidase assay in 1536-well plate format for identifying the novel small molecule inhibitors with the structures other than the sugar analogs in order to develop the new pharmacological chaperones.
NCGC Assay Protocol Summary:
This is a fluorogenic enzyme assay with 4-methylumbelliferyl-alpha-D-pyranoside as the substrate and rice alpha-glucosidase as the enzyme preparation. Upon the hydrolysis of this fluorogenic substrate, the resulting product, 1. 4-methyllumbelliferone, can be excited at 365 nm and emits at 440 nm which can be detected by a standard fluorescence plate reader. Data were normalized to the controls for basal activity (without enzyme) and 100% activity (with enzyme). In the AC50 values were determined from concentration-response data modeled with the standard Hill equation.
Assay buffer: 50 mM citric acid, 0.005% Tween-20, pH 5.0. (pH 5.0 is an optimal condition for this enzyme assay)
1536-well assay protocol for the human alpha-glucosidase:
(1) Add 2 ul/well of enzyme (4 nM final)
(2) Add 23 nL compounds in DMSO solution. The final titration was 0.7 nM to 77 uM.
(3) Add 1 ul of substrate (400 uM final)
(4) Incubate at room temperature for 20 min.
(5) Add 2 ul stop solution (1M NaOH and 1M Glycine mixture, pH 10)
(6) Detect the assay plate in a ViewLux plate reader (PerkinElmer) with Ex=365 nm and Em=440nm.
Keywords: Alpha-glucosidase, Prope Disease, pharmacological chaperone, chaperone therapy, high throughput screening, alpha-glucosidase inhibitor, MLSMR, MLSCN, NIH Roadmap, qHTS and NCGC

SMILES | outcome
CN(C)C(=O)C(CCN1CCC(O)(c2ccc(Cl)cc2)CC1)(c1ccccc1)c1ccccc1 | inactive
Cn1c(=O)c2[nH]cnc2n(C)c1=O | inactive
Cc1cc(C(C)(C)C)cc(C)c1CC1=NCCN1 | inactive
NCCCCCC(=O)O | inactive
CN1CCN(CCCN2c3ccccc3Sc3ccc(Cl)cc32)CC1 | inactive
O=C(c1ccc(F)cc1)C1CCN(CCn2c(=O)[nH]c3ccccc3c2=O)CC1 | inactive
CCCCc1oc2ccccc2c1C(=O)c1cc(I)c(OCCN(CC)CC)c(I)c1 | inactive
Cc1cnc(C(=O)NCCc2ccc(S(=O)(=O)NC(=O)NC3CCCCC3)cc2)cn1 | inactive
O=C(CCCN1CCC(O)(c2ccc(Cl)cc2)CC1)c1ccc(F)cc1 | inactive
NS(=O)(=O)c1cc2c(cc1Cl)NCNS2(=O)=O | inactive
OCCN(CCO)c1nc(N2CCCCC2)c2nc(N(CCO)CCO)nc(N3CCCCC3)c2n1 | inactive
CCc1cccc2c3c([nH]c12)C(CC)(CC(=O)O)OCC3 (stereo not given) | inactive
Cn1cnc2c1c(=O)[nH]c(=O)n2C | inactive
CS(=O)(=O)Nc1ccc([N+](=O)[O-])cc1Oc1ccccc1 | inactive
O=c1c(-c2ccc(O)cc2)coc2cc(O)cc(O)c12 | inactive
NCCS(=O)(=O)O | inactive
CN(Cc1cnc2nc(N)nc(N)c2n1)c1ccc(C(=O)N[C@@H](CCC(=O)O)C(=O)O)cc1 | inactive
CC(C)C(=O)Nc1ccc([N+](=O)[O-])c(C(F)(F)F)c1 | inactive
O=c1c(O)c(-c2ccc(O)c(O)c2)oc2cc(O)cc(O)c12 | inactive
CC[N+](CC)(CC)CCOc1cccc(OCC[N+](CC)(CC)CC)c1OCC[N+](CC)(CC)CC | inactive

SMILES | outcome
NC12CC3CC(CC(C3)C1)C2 | inactive
Cn1ccc2cc3c(cc21)CCN3C(=O)Nc1cccnc1 | inactive
CN(C)CCC=C1c2ccccc2C=Cc2ccccc21 | inactive
C[C@](N)(Cc1ccc(O)c(O)c1)C(=O)O | inactive
CN(C)c1nc(N(C)C)nc(N(C)C)n1 | inactive
CCOC(=O)Nc1ccc(NCc2ccc(F)cc2)nc1N | inactive
CN1C(C(=O)Nc2ccccn2)=C(O)c2ccccc2S1(=O)=O | inactive
Cc1cn([C@H]2C=C[C@@H](CO)O2)c(=O)[nH]c1=O | inactive
OCCN1CCN(CCCN2c3ccccc3Sc3ccc(C(F)(F)F)cc32)CC1 | inactive
CN(C)CCOC(c1ccccc1)c1ccccc1 | inactive
Cn1c(=O)c2c(ncn2C)n(C)c1=O | inactive
Nc1nc2c(ncn2COC(CO)CO)c(=O)[nH]1 | inactive
CCOC(=O)C(C)(C)Oc1ccc(Cl)cc1 | inactive
Fc1ccc([C@@H]2CCNC[C@H]2COc2ccc3c(c2)OCO3)cc1 | inactive
Nc1nnc(-c2cccc(Cl)c2Cl)c(N)n1 | inactive
Clc1ccc(C(c2ccccc2Cl)C(Cl)Cl)cc1 (stereo not given) | inactive
CCOC(=O)c1ncn2c1CN(C)C(=O)c1cc(F)ccc1-2 | inactive
Clc1ccc2c(c1)C(N1CCNCC1)=Nc1ccccc1O2 | inactive
COC(=O)Nc1nc2ccc(C(=O)c3cccs3)cc2[nH]1 | inactive
CC(C)Cc1ccc(C(C)C(=O)O)cc1 (stereo not given) | inactive
